Most compounds without a hit are left out; they make up all but 10% or so of the library.
BAZ2B inh = qHTS Assay for Inhibitors of BAZ2B; 4.4% of 360,000 active; Potency, µM (doses to about 114 µM), actives largely listed as inhibitors; AlphaScreen BAZ2B-H3K14Ac peptide displacement; Bromodomain adjacent to zinc finger domain protein 2B (Homo sapiens), Q9UIF8; note: nearly all actives have a fitted effect of over 60% in size
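AlphaScreen displacement: compounds (up to 110uM) incubated 30 min at room temperature with a preformed 50 nM BAZ2B/50 nM biotinylated H3K14Ac peptide complex in PBS pH 7.4 with Tween-20. Donor and acceptor beads at 10 ug/mL final added, 20 min light-protected before reading.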
GLS inhibitor = qHTS for Inhibitors of Glutaminase (GLS); Glutaminase kidney isoform, mitochondrial (Homo sapiens), O94925; GLS enzymatic activity, qHTS titration; Potency, µM (doses to about 45.5 µM), most hits filed as inhibitors; 0.21% of 410,000 active; AID 624170, 2012
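hKGA in 45 mM KH2PO4 (pH 8.2), 0.02% Tween-20 with compound, then 1mM L-Glutamine (stock as added) plus glutamate oxidase/HRP/Amplex red coupling mix. Fluorescence read initially and after 30 min at RT; signal change reflects glutamate formation.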
G9a inh = qHTS Assay for Inhibitors of Histone Lysine Methyltransferase G9a; Histone-lysine N-methyltransferase EHMT2 (Homo sapiens), Q96KQ7; G9a H3K9 monomethylation, AlphaScreen, 2 h; Potency, µM (doses to about 102 µM), usual class: inhibitors; 8.8% of 350,000 active; AID 504332, 2011; note: nearly all actives have a fitted effect of over 75% in size
Target sequence (Q96KQ7 913-1193 limits assumed): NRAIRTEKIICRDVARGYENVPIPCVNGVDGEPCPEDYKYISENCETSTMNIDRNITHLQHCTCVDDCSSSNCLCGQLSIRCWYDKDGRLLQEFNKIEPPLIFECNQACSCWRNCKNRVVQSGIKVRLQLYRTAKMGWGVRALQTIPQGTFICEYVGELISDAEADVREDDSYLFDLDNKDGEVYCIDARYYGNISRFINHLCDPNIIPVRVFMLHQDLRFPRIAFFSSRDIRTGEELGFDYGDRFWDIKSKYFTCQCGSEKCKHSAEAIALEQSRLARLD
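Using a bead-based AlphaScreen, monomethylated H3K9 product from 2 h room-temperature reactions (G9a 20 nM, peptide 500 nM, SAM 20 uM) was detected with 0.5 ug/mL rabbit anti-H3K9me1 antibody.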
JMJD2A Tudor = qHTS Assay for Inhibitors of JMJD2A-Tudor Domain; AlphaScreen JMJD2A-Tudor / H3K4me3 peptide binding; Potency, µM (highest dose often 114 µM), hits mostly inhibitors; 4.4% of 390,000 active; AID 504339, 2011; note: nearly all actives have a fitted effect of over 50% in size
HP1b chromo inh = HTS for Inhibitors of HP1-beta Chromodomain Interactions with Methylated Histone Tails | 0.56% of 390,000 active | Potency, µM (titrated, usually from 114 µM), usual class: inhibitors | AlphaScreen HP1-beta / biotin-H3K9me3 peptide binding | AID 540317, 2011 | Chromobox protein homolog 1 (Homo sapiens), P83916; note: nearly all actives have a fitted effect of over 70% in size
Target sequence (P83916 whole entry, looked up): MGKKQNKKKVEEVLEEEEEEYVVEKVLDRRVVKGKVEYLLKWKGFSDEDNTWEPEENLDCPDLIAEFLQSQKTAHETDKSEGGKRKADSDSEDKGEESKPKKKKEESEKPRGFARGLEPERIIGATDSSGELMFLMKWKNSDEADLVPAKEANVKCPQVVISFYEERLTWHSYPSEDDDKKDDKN
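AlphaScreen: HP1-beta (50 nM) preformed 30 min with biotin-H3(1-18)K9me3 peptide (50 nM) in PBS pH 7.4, 0.01% Tween-20. Compound added for 30 min at RT, then streptavidin donor/nickel chelate acceptor beads (10 ug/mL) for 30 min.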
Hits are given with their value; [ ] = dose if it differs, or a comment. Calls come from the whole dose curve; as a rule, active = well fitted curve in the direction sought with a large enough effect; inconclusive = small, poorly fitted or top-dose-only effect, or another doubt; inactive = no such curve, though single readings can be large; an effect the other way counts as inactive or inconclusive.

COc1ccc(-c2cc(C(C)=O)c(C)n2CCC(=O)NCc2ccc(F)cc2)cc1 was read as BAZ2B inh 79.4µM, GLS inhibitor inactive, G9a inh inconclusive, JMJD2A Tudor inactive and HP1b chromo inh inactive.
Screening COc1ccc(C(=O)NCCN2CCN(C(=O)c3ccc(OC)c(OC)c3)CC2)cc1OC returned BAZ2B inh inactive, GLS inhibitor inactive, G9a inh inactive, JMJD2A Tudor inactive and HP1b chromo inh inactive.
COc1cc(NC(=S)N2CCN(c3ccccn3)CC2)c(OC)cc1Cl was read as BAZ2B inh inactive, GLS inhibitor inactive, G9a inh 16µM, JMJD2A Tudor inconclusive and HP1b chromo inh inactive.
Screening O=C(Cc1ccc(Br)cc1)NC1CCSC1=O (stereo not given) returned BAZ2B inh inactive, GLS inhibitor inactive, G9a inh inactive, JMJD2A Tudor inactive and HP1b chromo inh inactive.
CCN/N=C(\Cc1nc2ccccc2[nH]1)c1ccccc1 was read as BAZ2B inh inactive, GLS inhibitor inactive, G9a inh inactive, JMJD2A Tudor inactive and HP1b chromo inh inactive.
`CSc1ncc2c(n1)-c1ccccc1N(Cc1ccccc1C)S2(=O)=O` gave BAZ2B inh inactive, GLS inhibitor inactive, G9a inh inactive, JMJD2A Tudor inactive and HP1b chromo inh inactive.
CCCNC(=S)N1CCC(NC(=O)c2cccc(C)c2)CC1 was read as BAZ2B inh inactive, GLS inhibitor inactive, JMJD2A Tudor inactive and HP1b chromo inh inactive.
Screening COc1cc(NC(=O)c2cc3nc(-c4ccc(C)cc4)cc(C(F)(F)F)n3n2)cc(OC)c1OC returned BAZ2B inh inactive, GLS inhibitor inactive, G9a inh inactive, JMJD2A Tudor inactive and HP1b chromo inh inactive.
For COC(=O)c1[nH]c2ccccc2c1NC(=O)Oc1ccccc1 the results were BAZ2B inh inactive, GLS inhibitor inactive, G9a inh 10µM, JMJD2A Tudor inactive and HP1b chromo inh inactive.
`CC1Cc2ccccc2N1C(=O)CSc1ncccc1C(=O)O` (stereo not given) gave BAZ2B inh inactive, GLS inhibitor inactive, G9a inh 79.4µM, JMJD2A Tudor inactive and HP1b chromo inh inactive.
`CC(C)c1ccc(C2c3c(oc4ccc(Cl)cc4c3=O)C(=O)N2CCCN2CCOCC2)cc1` (stereo not given) gave BAZ2B inh inconclusive, GLS inhibitor inactive, G9a inh inactive, JMJD2A Tudor inactive and HP1b chromo inh inactive.
Screening Cc1ccccc1C(=O)Nc1nnc(S(=O)(=O)N2CCCc3ccccc32)s1 returned BAZ2B inh inactive, GLS inhibitor inactive, G9a inh inactive, JMJD2A Tudor inactive and HP1b chromo inh inactive.
`Clc1ccccc1Cn1c(/C=C/c2ccco2)nc2ccccc21` gave BAZ2B inh inconclusive, GLS inhibitor inactive, G9a inh 10µM, JMJD2A Tudor inconclusive and HP1b chromo inh inconclusive.
For CN1N=C2c3ccccc3CCC2C1c1ccc(C(F)(F)F)cc1 (stereo not given) the results were BAZ2B inh inactive, GLS inhibitor inactive, G9a inh inactive, JMJD2A Tudor inactive and HP1b chromo inh inactive.
Screening O=S(=O)(NCc1ccccn1)C(F)(F)F returned BAZ2B inh 50.1µM, GLS inhibitor inactive, JMJD2A Tudor 5.01µM and HP1b chromo inh inactive.
For FC(F)(F)c1cccc(Cn2c3[n+](c4ccc(C(F)(F)F)cc42)CCCCC3)c1 the results were BAZ2B inh inactive, GLS inhibitor inactive, G9a inh 22µM, JMJD2A Tudor inactive and HP1b chromo inh inactive.
Screening O=C1Cc2cc(S(=O)(=O)N3CCN(c4ccc(F)cc4)CC3)ccc2N1 returned JMJD2A Tudor inactive.
Screening O=C(Nc1ccccc1N1CCCC1)c1cc(S(=O)(=O)N2CCOCC2)ccc1Cl returned BAZ2B inh inactive, GLS inhibitor inactive, G9a inh 50µM, JMJD2A Tudor inactive and HP1b chromo inh inactive.
`Cc1cccc(OCC(=O)O/N=C(\N)Cc2ccc([N+](=O)[O-])cc2)c1` gave BAZ2B inh inactive, GLS inhibitor inactive, G9a inh 35.5µM, JMJD2A Tudor inactive and HP1b chromo inh inactive.
For CC(C)CN(C(=O)CSc1nn(-c2ccc(Cl)cc2)c(=S)s1)C1CCS(=O)(=O)C1 (stereo not given) the results were BAZ2B inh inactive, GLS inhibitor inactive, G9a inh 20µM, JMJD2A Tudor inactive and HP1b chromo inh inactive.
For O=C(CSc1nc2ccccc2c(=O)[nH]1)N1CCOCC1 the results were BAZ2B inh inactive, GLS inhibitor inactive, G9a inh inactive, JMJD2A Tudor inactive and HP1b chromo inh inactive.
Screening O=C(Nc1ccccn1)c1ccc(Cl)c(S(=O)(=O)N2CCc3ccccc32)c1 returned BAZ2B inh inactive, GLS inhibitor inactive, G9a inh inactive[12.7 µM], JMJD2A Tudor inactive and HP1b chromo inh inactive.
CCOC(=O)C1CCN(C(=O)CCNS(=O)(=O)c2ccc(C)cc2)CC1 was read as BAZ2B inh inactive, GLS inhibitor inactive, G9a inh inactive[12.7 µM], JMJD2A Tudor inactive and HP1b chromo inh inactive.
For COC(=O)c1scc(-c2ccc(C)cc2)c1S(=O)(=O)Nc1ccc(N(C)C)cc1 the results were BAZ2B inh 8.9µM, GLS inhibitor inactive, G9a inh inconclusive, JMJD2A Tudor inconclusive and HP1b chromo inh inconclusive.
For CCCOP(=O)(c1ccc(N(C)C)cc1)C(O)c1ccc(N(C)C)cc1 (stereo not given) the results were BAZ2B inh inactive, GLS inhibitor inactive, G9a inh 0.71µM, JMJD2A Tudor 8.9µM and HP1b chromo inh inactive.
CC(C)CN(C(=O)COC(=O)Cc1c[nH]c2ccccc12)c1c(N)n(Cc2ccccc2)c(=O)[nH]c1=O was read as BAZ2B inh inactive, GLS inhibitor inactive, G9a inh inactive[0.501 µM], JMJD2A Tudor inactive and HP1b chromo inh inactive.
Screening Cc1ccc(S(=O)(=O)N2CCN(c3nc(-c4cccs4)nc4c3ncn4COC(=O)C(C)(C)C)CC2)cc1 returned JMJD2A Tudor inactive and HP1b chromo inh inactive.
N=C1/C(=C/c2coc3ccccc3c2=O)C(=O)N=C2SC(c3ccco3)=NN12 was read as BAZ2B inh 71µM, GLS inhibitor inactive, JMJD2A Tudor inconclusive and HP1b chromo inh inactive.
For COC(=O)c1ccc2c(=O)[nH]c(CSc3nc(C)cs3)nc2c1 the results were BAZ2B inh inactive, GLS inhibitor inactive, G9a inh 39.8µM, JMJD2A Tudor inactive and HP1b chromo inh inactive.
NN1C(=O)NC(c2ccccc2)(c2ccccc2)C1=O was read as BAZ2B inh inactive, GLS inhibitor inactive, G9a inh inactive, JMJD2A Tudor 25µM and HP1b chromo inh inactive.
For COc1ccccc1NC(=O)c1sc(NC(=O)c2ccco2)c(C#N)c1C the results were BAZ2B inh inactive, GLS inhibitor inactive, G9a inh inactive, JMJD2A Tudor inactive and HP1b chromo inh inactive.
`CC1N(O)C(c2ccc(Cl)cc2Cl)N(O)C1(C)C` (stereo not given) gave BAZ2B inh inactive, GLS inhibitor inactive, G9a inh inactive, JMJD2A Tudor inactive and HP1b chromo inh inactive.

Screening results deposited in PubChem by National Center for Advancing Translational Sciences (NCATS).
